Compounds with a hit are over-represented: about 8.7% of the library has one in this group of screens.
G9a block – qHTS Assay for Inhibitors of Histone Lysine Methyltransferase G9a; Potency, µM (doses to about 102 µM), without a hit: at the highest dose activity, negative = inhibition, most hits filed as inhibitors; G9a H3K9 monomethylation, AlphaScreen, 2 h; Histone-lysine N-methyltransferase EHMT2 (Homo sapiens), Q96KQ7; 8.8% of 350,000 active; further: on the % scale 0 is the no-effect control and ±100 the full control effect; nearly all actives have a fitted effect of over 75% in size
Target sequence (Q96KQ7 913-1193 limits assumed): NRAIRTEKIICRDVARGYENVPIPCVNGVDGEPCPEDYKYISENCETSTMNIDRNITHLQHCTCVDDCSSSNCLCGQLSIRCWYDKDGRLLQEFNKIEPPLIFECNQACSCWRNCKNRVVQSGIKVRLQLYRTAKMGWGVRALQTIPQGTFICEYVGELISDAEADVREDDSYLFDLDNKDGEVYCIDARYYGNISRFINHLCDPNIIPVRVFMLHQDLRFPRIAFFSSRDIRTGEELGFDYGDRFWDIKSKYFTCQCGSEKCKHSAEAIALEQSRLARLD
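Enzyme 20 nM + cpd, 15 min RT; add b-H3K9 pep 500 nM / SAM 20 uM; 2 h RT; anti-H3K9me1 Ab 0.5 ug/mL + SA donor / anti-rabbit acceptor beads 20 ug/mL each, 10 min; AlphaScreen read.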
Sfp inh – qHTS Assay for Inhibitors of Bacillus subtilis Sfp phosphopantetheinyl transferase (PPTase) | Biochemical Sfp PPTase activity, qHTS | Potency, µM, for the others: largest response in the series, negative = inhibition, hits mostly inhibitors | 3.5% of 310,000 active;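 further: the enzyme is Sfp with the accession as filed and its product quenches rhodamine fluorescence; 0% = enzyme reaction without inhibitor and -100% = no enzyme wells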
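Fluorescence-quenching assay with 15 nM Sfp, 5 uM rhodamine-CoA and 12.5 uM BHQ-2-labelled ybbR peptide in pH 7.6 Hepes/MgCl2 buffer. Enzyme was pre-incubated with compound for 15 min at room temperature. Rate was taken from the 30-min fluorescence change (525/598 nm).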
12-LOX inh – Primary qHTS assay for inhibitors of human arachidonate 12S-lipoxygenase (ALOX12): Round 2 | purified 12hLO, xylenol orange hydroperoxide absorbance | Potency, µM (series often up to 108 µM), for inactives: at the highest dose activity change, negative = inhibition, actives largely listed as inhibitors | 1.1% of 580,000 active | AID 1671190, 2021; further: on the % scale 0 is the no-effect control and ±100 the full control effect
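Purified human 12hLO at 150 nM in 25 mM Hepes, 0.01% Triton X-100, pH 7.0, preincubated 15 min at room temperature with compound. Reaction started with 40 uM arachidonic acid, 30 min at room temperature. Hydroperoxide measured by Fe-xylenol orange, 573/405 nm absorbance ratio.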
JMJD2A Tudor – qHTS Assay for Inhibitors of JMJD2A-Tudor Domain. Lysine-specific demethylase 4A (Homo sapiens), O75164. AlphaScreen JMJD2A-Tudor / H3K4me3 peptide binding. Potency, µM (titrated, usually from 114 µM), for the others: at the highest dose activity change, negative = inhibition, hits mostly inhibitors. 4.4% of 390,000 active. AID 504339, 2011; further: on the % scale 0 is the no-effect control and ±100 the full control effect; nearly all actives have a fitted effect of over 50% in size
BAZ2B block – qHTS Assay for Inhibitors of BAZ2B; Bromodomain adjacent to zinc finger domain protein 2B (Homo sapiens), Q9UIF8; AlphaScreen BAZ2B-H3K14Ac peptide displacement; Potency, µM (series often up to 114 µM), without a hit: top-dose activity change, negative = inhibition, most hits filed as inhibitors; 4.4% of 360,000 active; AID 504333, 2011; further: on the % scale 0 is the no-effect control and ±100 the full control effect; nearly all actives have a fitted effect of over 60% in size
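Inhibition is scored as reduced AlphaScreen emission. The BAZ2B/b-H3(5-23)K14Ac complex (50 nM each) in PBS pH 7.4, 0.01% Tween-20 meets compound (up to 110 uM) for 30 min at RT before bead addition.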
HP1b binding inh – HTS for Inhibitors of HP1-beta Chromodomain Interactions with Methylated Histone Tails | Chromobox protein homolog 1 (Homo sapiens), P83916 | AlphaScreen HP1-beta / biotin-H3K9me3 peptide binding | Potency, µM (series often up to 114 µM), for inactives: at the highest dose activity change, negative = inhibition, actives largely listed as inhibitors | 0.56% of 390,000 active; further: nearly all actives have a fitted effect of over 70% in size
Target sequence (P83916 whole entry, looked up): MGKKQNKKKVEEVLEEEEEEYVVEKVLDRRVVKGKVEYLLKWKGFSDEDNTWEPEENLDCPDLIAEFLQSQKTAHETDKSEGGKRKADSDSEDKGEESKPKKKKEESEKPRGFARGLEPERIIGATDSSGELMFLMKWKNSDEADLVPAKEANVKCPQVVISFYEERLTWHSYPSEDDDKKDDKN
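AlphaScreen: HP1-beta (50 nM) preformed 30 min with biotin-H3(1-18)K9me3 peptide (50 nM) in PBS pH 7.4, 0.01% Tween-20. Compound added for 30 min at RT, then streptavidin donor/nickel chelate acceptor beads (10 ug/mL) for 30 min.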
The depositor's hits bear a star; [ ] = dose if it differs, or a comment. The call rests on the fitted dose curve; in most records, active means well fitted curve in the direction sought with a large enough effect; inconclusive means small, poorly fitted or top-dose-only effect, or another doubt; inactive means no such curve, though single readings can be large; an effect the other way counts as inactive or inconclusive. Potency means the concentration at half of the fitted maximal effect.

What do the screens show for `Cc1cccc(C(=O)Nc2nnc(C3=COCCO3)o2)c1`?
G9a block: 7.1%; Sfp inh: -3.9%; 12-LOX inh: 3.5%; JMJD2A Tudor: 39.8µM*; BAZ2B block: 7.94µM*; HP1b binding inh: 22.6%

Results for CCOC(=O)C1(C)/C(=N/Nc2ccc(Cl)cc2)C(=O)C(=O)N1c1ccccc1 (stereo not drawn) ?
G9a block: inconclusive; Sfp inh: -23.4%; 12-LOX inh: inconclusive; JMJD2A Tudor: 15.8µM*; BAZ2B block: 56.2µM*; HP1b binding inh: inconclusive

Results for O=C1C=C(c2ccccc2)CC(c2cccs2)C1n1cnc([N+](=O)[O-])c1 (stereo not drawn) ?
G9a block: 44.7µM*; Sfp inh: -15.2%; 12-LOX inh: inconclusive; JMJD2A Tudor: -12.8%; BAZ2B block: -36.2%; HP1b binding inh: inconclusive

What do the screens show for `COc1ccc(Nc2ccc([N+](=O)[O-])cn2)cc1`?
G9a block: -4.2%; Sfp inh: 13.3%; 12-LOX inh: 28.2µM*; JMJD2A Tudor: -21.0%; BAZ2B block: -27.7%; HP1b binding inh: 1.5%

How did COc1ccc(C2c3c(ncn(CCCO)c3=N)Oc3ccc4ccccc4c32)cc1 (stereo not drawn) do in these assays?
G9a block: -19.3%; Sfp inh: -23.3%; 12-LOX inh: inconclusive; JMJD2A Tudor: inconclusive; BAZ2B block: -33.9%; HP1b binding inh: 7.1%

Results for Cc1cnc(C(=O)OCC(=O)c2ccccc2)cn1 ?
G9a block: inconclusive; 12-LOX inh: -9.5%; JMJD2A Tudor: -11.8%; BAZ2B block: -38.0%; HP1b binding inh: 1.3%

Results for CCN(C(=O)COC(=O)CNC(=O)c1cccs1)c1c(N)n(Cc2ccccc2)c(=O)[nH]c1=O ?
12-LOX inh: 0.0%; JMJD2A Tudor: -6.0%; HP1b binding inh: 25.1%

Results for CC(C)CC1(C(=O)O)NC(c2ccccc2O)C2C(=O)N(C(C)C)C(=O)C21 (stereo not drawn) ?
G9a block: -36.9%; Sfp inh: 12.0%; 12-LOX inh: 20.1%; JMJD2A Tudor: -14.5%; BAZ2B block: -6.5%; HP1b binding inh: 59.7%

What do the screens show for `Cc1ccc2nc(N(CCCN(C)C)C(=O)CN3C(=O)c4ccccc4C3=O)sc2c1`?
G9a block: inconclusive; Sfp inh: 2.3%; 12-LOX inh: -12.9%; JMJD2A Tudor: inconclusive; BAZ2B block: inconclusive; HP1b binding inh: -1.9%[57 µM]

What do the screens show for `O=C(Nc1ccc2nc(-c3ccco3)c(-c3ccco3)nc2c1)NC1CC1`?
G9a block: inconclusive; Sfp inh: 5.01µM*; JMJD2A Tudor: 20µM*; BAZ2B block: 11.2µM*; HP1b binding inh: 35.5µM*

What do the screens show for `O=C(Oc1ccc2cc(-c3ccccc3)c(=O)oc2c1)C1CC1`?
12-LOX inh: 42.0%

How did Cc1ccsc1C1NC(=O)c2c(sc3c2CCN(C)C3)N1 (stereo not drawn) do in these assays?
G9a block: 39.8µM*; Sfp inh: 4.8%; 12-LOX inh: 194.1%[57.4 µM]; JMJD2A Tudor: inconclusive; BAZ2B block: -6.8%; HP1b binding inh: inconclusive

What do the screens show for `Cc1cccc(C)c1NC(=O)CCCSc1nnc(-c2ccco2)o1`?
G9a block: 6.8%[59 µM]; Sfp inh: 4.6%; 12-LOX inh: 0.0%; JMJD2A Tudor: -16.2%; BAZ2B block: 8.9%; HP1b binding inh: 17.1%

What do the screens show for `C#CCOCCOCCOCCNc1nc(N2CCN(C(=O)CCCCCCCCCCNC(=O)[C@@H](CCSC)n3cc(CCO)nn3)CC2)nc(N2CCN(C(=O)CCCCCCCCCCNC(=O)[C@@H]([C@H](C)O)n3cc(C)nn3)CC2)n1`?
G9a block: -3.8%[2.33 µM]; 12-LOX inh: -6.4%; JMJD2A Tudor: -15.0%; BAZ2B block: inconclusive; HP1b binding inh: 46.3%

What do the screens show for `COCCN1CCC(C(=O)N2CCn3nc(Cc4ccccc4)cc3C2)C1` (stereo not drawn)?
12-LOX inh: 33.6%

What do the screens show for `O=C(c1ccc(Cl)cc1)N1CC2(CCN(CC3CC3)C2)Cc2ccccc21` (stereo not drawn)?
12-LOX inh: 11.0%[6.33 µM]

What do the screens show for `CSc1nnc(-c2ccc(S(=O)(=O)N3CCOCC3)cc2)n1C`?
G9a block: 22.4µM*; Sfp inh: 15.7%; 12-LOX inh: -2.0%; JMJD2A Tudor: -3.2%; BAZ2B block: -17.1%; HP1b binding inh: 43.9%
